According to PubChem BioAssay (NCI):
This is part of a sample that, as a whole, favours compounds with a hit. Of some 83,000 tested, about 20% had one in any assay.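 The endpoint reported here, percent growth, reads 100 for growth as untreated, 0 for no net growth and -100 for all cells dead.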 A number with no mark means an inactive call. The source made the active and inactive calls. The calls were made as follows: active = growth percent below 10; inactive = the rest.

Key:
Experiment in all cases: NCI-60 one-dose screen, 48 h (100 = growth as untreated, 0 = no growth, -100 = all killed)
Settings in all cases: 10 µM unless noted
NCI-H23 lung = tested on: NCI-H23 lung
NCI-H226 lung = tested on: NCI-H226 lung
NCI-H322M lung = tested on: NCI-H322M lung
HOP-62 NSCLC = tested on: HOP-62 NSCLC
NCI-H460 lung = tested on: NCI-H460 lung
HOP-92 NSCLC = tested on: HOP-92 NSCLC
NCI-H522 lung = tested on: NCI-H522 lung
A549/ATCC NSCLC = tested on: A549/ATCC NSCLC
786-0 renal = tested on: 786-0 renal
COLO 205 colon = tested on: COLO 205 colon
DU-145 prostate = tested on: DU-145 prostate
K-562 leukemia = tested on: K-562 leukemia
MALME-3M melanoma = tested on: MALME-3M melanoma
MDA-MB-231 breast = tested on: MDA-MB-231 breast
RXF 393 renal = tested on: RXF 393 renal
SF-268 CNS = tested on: SF-268 CNS
SF-295 CNS = tested on: SF-295 CNS
SF-539 CNS = tested on: SF-539 CNS
UACC-257 melanoma = tested on: UACC-257 melanoma
M14 melanoma = tested on: M14 melanoma

| SMILES | growth (NCI-H23 lung) | growth (NCI-H226 lung) | growth (NCI-H322M lung) [%] | growth (HOP-62 NSCLC) [%] | growth (NCI-H460 lung) | growth (HOP-92 NSCLC) | growth (NCI-H522 lung) | growth (A549/ATCC NSCLC) [%] | growth (786-0 renal) | growth (COLO 205 colon) | growth (DU-145 prostate) [%] | growth (K-562 leukemia) | growth (MALME-3M melanoma) | growth (MDA-MB-231 breast) | growth (RXF 393 renal) | growth (SF-268 CNS) | growth (SF-295 CNS) | growth (SF-539 CNS) | growth (UACC-257 melanoma) | growth (M14 melanoma) |
| --- | --- | --- | --- | --- | --- | --- | --- | --- | --- | --- | --- | --- | --- | --- | --- | --- | --- | --- | --- | --- |
| Cn1cc(-c2cc3ncnc(Nc4ccc(CC(=O)Nc5cc(C(C)(C)C)nn5C)cc4)c3s2)cn1 | 60% | 38% | 46.4 | 71 | 43.5% | 70% | 41.5% | 42.1 | 43.7% | 52.9% | 40.3 | 17% | 56.7% | 47.7% | 9.8% (active) | 51.8% | 58.1% | 47.4% | 83.9% | 39.2% |
| c1ccc2c(c1)Nc1ccncc1S2 | 99.5% | 84% | 114 | 98.2 | 100% | 97.9% | 92.5% | 100 | 109% | 130% | 118 | 112% | 111% | 87.8% | 4.28% (active) | 99.3% | 101% | 84.4% | 108% | 95.1% |
| CCc1cccc2c1S/C(=C/c1ccc(Cl)cc1)C2=O | 79.6% | 87.2% | 85.4 | 80.9 | 102% | 83.5% | 91.7% | 97.4 | 100% | 108% | 107 | 80.1% | 87.5% | 87.6% | 105% | 93% | 96.7% | 89.1% | 105% | 99.1% |
| COc1ccc(OC)c(/C=C2\Oc3cc(OCCN4CCC(Cc5ccccc5)CC4)ccc3C2=O)c1 | 88.1% | 91% | 94 | 94.4 | 82.2% | 55.2% | 86.6% | 92 | 77.6% | 25.3% | 97.3 | 20.7% | 92.6% | 82.9% | 55.5% | 85.1% | 102% | 87% | 101% | 77.2% |
| [O-][n+]1c2ccccc2[n+]([O-])c2c3ccccc3[nH]c21 | 71.5% | -0.987% (active) | 66.9 | 26.2 | 5.29% (active) | 66.5% | 57.5% | 30.6 | 71% | 69.8% | 72.6 | 87.7% | 110% | 75.9% | 99.6% | 109% | 69.7% | 91.4% | -31.3% (active) | 98.5% |
| Cc1ccc(C2CC(c3ccc(Nc4ccnc5cc(Cl)ccc45)cc3)=NN2C=O)cc1 (stereo not given) | 60.3% | 85.1% | 87.8 | 72.5 | 69.8% | 61.5% | 50.1% | 50.2 | 64% | 64.9% | 68.4 | 16.2% | 46.5% | 66.2% | 61.7% | 48.5% | 31.2% | 91% | 79.8% | 45.8% |
| COc1ccc(-c2nn(C(=O)c3cc(OC)c(OC)c(OC)c3)c3cc(N)ccc23)cc1 | 34.1% | 28.9% | 53.4 | 30.1 | 9.14% (active) | 50.1% | -12.6% (active) | 18.1 | 6.94% (active) | -60.3% (active) | 10.1 | 8.96% (active) | 68.2% | 29.9% | 14.6% | 27.4% | 7.45% (active) | -24% (active) | 86.4% | 24.4% |
| COc1ccc2c(c1OC)C(=O)O[C@H]2[C@H]1c2c(cc3c(c2OC)OCO3)CCN1C | 92.5% | 99.6% | 104 | 98.1 | 105% | 97% | 92% | 101 | 99.5% | 104% | 117 | 66.4% | 92.2% | 104% | 108% | 110% | 94.1% | 98.9% | 95.2% | 94.8% |
| O=C(/C=C/c1ccc([N+](=O)[O-])o1)NNC(=O)c1cc2ccccc2cc1O | 6.76% (active) | 0.682% (active) | 23.3 | 27.5 | 9.04% (active) | 4.15% (active) | -79.5% (active) | 32.4 | -23.8% (active) | -7.38% (active) | 11.7 | 3.48% (active) | -36.3% (active) | 21% | -20.8% (active) | -3.99% (active) | 54.8% | -22.6% (active) | -16.5% (active) | -93.3% (active) |
| CCOC(=O)c1[nH]c(C)c(C(=O)OCc2ccccc2C#N)c1C | 69% | 100% | 88.4 | 68.7 | 83.4% | 47.4% | 51.8% | 83.6 | 61.2% | 89.8% | 87.2 | 25.6% | 66.5% | 73.9% | 58.3% | 72.9% | 75.2% | 16.2% | 114% | 58.9% |
| CC(C)OC(=O)Nc1ccc(-c2nc(-c3cccc(OCCN4CCOCC4)c3)c(-c3ccnc(Br)c3)[nH]2)cc1 | 33% | 55.3% | 46.5 | 28.4 | 30% | 29.8% | 49.9% | 40 | -33% (active) | -5.63% (active) | 63.8 | 0.869% (active) | -5.36% (active) | 39.3% | -42.9% (active) | 52.2% | -65.2% (active) | -0.0542% (active) | 33.5% | 30.5% |
| CN(C)CCNc1nc2ccccc2c2c(=O)c3cc(F)ccc3sc12 | 58.6% | 83.3% | 53 | 51.9 | -5.59% (active) | 10% | 37.8% | 38.9 | 54.1% | -39.6% (active) | 28.1 | -36.5% (active) | 81.9% | 6.88% (active) | 40% | 45.6% | 71.7% | 45.3% | 91.9% | -77.9% (active) |
| O=C1c2cccc3cccc(c23)C(=O)N1Nc1nc(N2CCOCC2)nc(N2CCN(c3ccccc3)CC2)n1 | 64% | 57.5% | 65.5 | 46.3 | 28.8% | 7.52% (active) | 29.9% | 53.1 | 65.6% | 3.51% (active) | 55 | 18.4% | 21.7% | 56.3% | 30.9% | 53.8% | 20.6% | 50.2% | 71.8% | 19.4% |
| Cc1ccc2nc(NC(=O)CSc3nc(Cl)c(C#N)c(-c4ccccc4)n3)sc2c1 | 97.9% | 107% | 101 | 102 | 106% | 95% | 86.9% | 98.6 | 103% | 110% | 113 | 99.7% | 104% | 111% | 114% | 111% | 101% | 102% | 101% | 97.9% |
| Cc1cc(-c2cc(C)c(N)cc2C)c(C)cc1N | 101% | 103% | 118 | 93.1 | 113% | 45.9% | 86.1% | 107 | 84.1% | 99.2% | 121 | 54.7% | 84.2% | 82.8% | 111% | 95.9% | 84.1% | 97.5% | 90.5% | 65.6% |
